Drawing on ChEMBL document CHEMBL3988442, “University of Dundee, Small-Polar-MMV Screening Library” (2021), this text covers Percent Effect for 11 compounds.

For some of these results: Potency and affinity values are given separately.

What all share (design): scale not given: direction of the effect not stated beside the values
In experiment [1] the target is Protein translocase subunit SecA (Escherichia coli (strain K12)) (UniProt P10408). The experiment is described as follows: Assay to Identify E. coli SecA ATPase Inhibitors. The class given is functional. The following applies: 30 µM.
The target in experiment [2] is T1, Ubiquitin-activating enzyme e1, putative (Leishmania donovani (strain BPK282A1)) (UniProt E9BSI1).
T1 sequence (whole entry): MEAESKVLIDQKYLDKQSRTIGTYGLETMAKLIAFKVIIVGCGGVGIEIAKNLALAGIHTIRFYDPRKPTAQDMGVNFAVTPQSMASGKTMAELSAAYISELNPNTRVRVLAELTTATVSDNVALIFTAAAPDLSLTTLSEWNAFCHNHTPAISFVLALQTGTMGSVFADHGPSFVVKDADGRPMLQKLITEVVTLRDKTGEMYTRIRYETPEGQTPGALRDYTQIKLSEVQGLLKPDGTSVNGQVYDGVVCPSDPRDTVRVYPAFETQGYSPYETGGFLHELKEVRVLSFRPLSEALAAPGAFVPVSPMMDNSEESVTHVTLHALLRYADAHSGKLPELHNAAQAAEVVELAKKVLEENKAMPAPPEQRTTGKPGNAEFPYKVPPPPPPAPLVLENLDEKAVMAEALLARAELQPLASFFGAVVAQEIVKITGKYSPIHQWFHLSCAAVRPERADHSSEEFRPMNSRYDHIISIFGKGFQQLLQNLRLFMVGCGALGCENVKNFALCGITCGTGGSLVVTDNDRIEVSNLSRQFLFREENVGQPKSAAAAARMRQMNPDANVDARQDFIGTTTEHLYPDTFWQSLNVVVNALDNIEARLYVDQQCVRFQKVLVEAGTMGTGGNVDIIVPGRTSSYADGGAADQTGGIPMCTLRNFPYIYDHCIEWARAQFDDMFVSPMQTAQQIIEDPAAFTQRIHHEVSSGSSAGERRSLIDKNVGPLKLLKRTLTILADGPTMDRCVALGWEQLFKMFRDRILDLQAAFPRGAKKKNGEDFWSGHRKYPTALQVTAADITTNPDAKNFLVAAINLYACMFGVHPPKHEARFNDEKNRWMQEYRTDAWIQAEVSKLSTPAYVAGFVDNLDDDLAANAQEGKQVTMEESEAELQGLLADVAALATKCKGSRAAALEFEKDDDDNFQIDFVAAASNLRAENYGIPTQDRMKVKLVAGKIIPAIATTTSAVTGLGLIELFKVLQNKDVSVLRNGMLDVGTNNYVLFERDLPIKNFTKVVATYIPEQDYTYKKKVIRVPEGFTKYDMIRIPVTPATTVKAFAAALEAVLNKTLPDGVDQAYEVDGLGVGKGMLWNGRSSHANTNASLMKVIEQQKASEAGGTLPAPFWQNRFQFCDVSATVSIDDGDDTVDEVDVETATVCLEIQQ
The experiment is described as follows: Leishmania donovani Ubiquitin Activating Enzyme (LdE1). The following applies: 30 µM. The class given is functional.

The target in experiment [3] is AMP-activated protein kinase, AMPK (Homo sapiens) (UniProt P54646+O43741+P54619+Q9UGJ0+Q9Y478+Q13131+Q9UGI9). As to the kind of experiment: AMP-dependent Kinase enzyme assay. An in vitro enzyme assay that detects ADP turnover that is directly proportional to AMPK activity. This uses naive AMPK that is activated during the assay with MK-8722. In kind it is functional. Conditions: 30 µM.

Experiment [4] deals with Sialic acid-binding Ig-like lectin 9 (Homo sapiens) (UniProt Q9Y336). As to the kind of experiment: Hs-Siglec9 ALPHAscreen SOP 20170721. Conditions: 10 µM. A general note: Bead proximity is the source of the signal in Alpha formats.
The test system of experiment [5] is Trypanosoma cruzi. The experiment is described as follows: Trypanosoma cruzi phosphomannomutase and mannose-1-phosphate guanylyltransferase assay. The class given is functional. Conditions: 10 µM.
The target in experiment [6] is T2, Arginase-2, mitochondrial (Homo sapiens) (UniProt P78540).
T2 sequence (whole entry): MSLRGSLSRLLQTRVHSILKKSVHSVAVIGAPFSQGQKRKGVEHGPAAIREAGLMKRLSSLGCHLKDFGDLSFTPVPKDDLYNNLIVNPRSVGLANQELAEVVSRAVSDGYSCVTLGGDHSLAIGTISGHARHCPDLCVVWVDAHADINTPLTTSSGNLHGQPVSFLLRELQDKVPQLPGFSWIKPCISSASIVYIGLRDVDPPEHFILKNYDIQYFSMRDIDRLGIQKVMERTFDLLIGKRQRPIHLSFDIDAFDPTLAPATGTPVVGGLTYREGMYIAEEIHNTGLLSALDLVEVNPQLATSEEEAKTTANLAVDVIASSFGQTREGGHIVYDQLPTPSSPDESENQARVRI
As to the kind of experiment: in vitro enzyme assay to detect the production of urea directly proportional to the activity of Arginase II. Also: in the data most compounds retested in dose-response had high values. In kind it is functional. The following applies: 33.3 µM.

In experiment [7] the target is T3, Proteasome subunit beta (Trypanosoma cruzi) (UniProt O96673).
T3 sequence (whole entry): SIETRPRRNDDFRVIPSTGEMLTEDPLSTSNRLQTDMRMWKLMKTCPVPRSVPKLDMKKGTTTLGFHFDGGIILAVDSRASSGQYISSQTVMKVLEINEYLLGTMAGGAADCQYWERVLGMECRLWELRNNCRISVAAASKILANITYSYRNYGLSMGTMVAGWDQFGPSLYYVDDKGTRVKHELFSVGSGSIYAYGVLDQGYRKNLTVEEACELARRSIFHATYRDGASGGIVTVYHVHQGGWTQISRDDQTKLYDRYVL
The experiment is described as follows: Trypanosoma cruzi proteasome chymotrypsin-like activity (TcProtChymo) assay. Also: in the data most compounds retested in dose-response had high values. The following applies: 9.37 µM. In kind it is functional.

Experiment [8] is filed under the species Homo sapiens. As to the kind of experiment: To identify inhibition of the IFN signalling (Jak-Stat) pathway via expression of an eGFP reporter gene under the control of an IFN-stimulated response element (ISRE) containing MxA promoter. In kind it is functional. The following applies: 30 µM. In general terms: In a reporter assay the amount or activity of a reporter protein is the signal.

The target of experiment [9] is T4, Tyrosyl-tRNA synthetase, putative (Trypanosoma cruzi (strain CL Brener)) (UniProt Q4DSP6).
T4 sequence (whole entry): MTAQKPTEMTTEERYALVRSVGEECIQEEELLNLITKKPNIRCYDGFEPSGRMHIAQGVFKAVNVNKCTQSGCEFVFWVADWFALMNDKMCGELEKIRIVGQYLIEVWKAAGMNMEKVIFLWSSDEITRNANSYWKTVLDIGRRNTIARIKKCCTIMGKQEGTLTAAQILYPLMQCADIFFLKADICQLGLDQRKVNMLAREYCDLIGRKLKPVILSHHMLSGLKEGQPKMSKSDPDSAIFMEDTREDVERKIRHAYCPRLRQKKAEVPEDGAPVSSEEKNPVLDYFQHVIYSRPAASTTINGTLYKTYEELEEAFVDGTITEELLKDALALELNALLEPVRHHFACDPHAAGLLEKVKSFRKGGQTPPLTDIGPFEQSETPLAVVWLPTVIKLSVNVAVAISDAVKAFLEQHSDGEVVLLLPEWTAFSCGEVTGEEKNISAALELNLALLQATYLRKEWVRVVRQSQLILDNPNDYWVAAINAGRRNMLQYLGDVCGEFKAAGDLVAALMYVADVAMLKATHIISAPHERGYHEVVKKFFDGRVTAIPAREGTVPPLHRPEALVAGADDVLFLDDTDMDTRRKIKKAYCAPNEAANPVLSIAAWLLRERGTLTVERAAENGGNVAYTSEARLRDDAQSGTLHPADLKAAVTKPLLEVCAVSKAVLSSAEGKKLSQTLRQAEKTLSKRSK
As to the kind of experiment: Trypanosoma cruzi tyrosyl tRNA synthetase (TcYRS) _High Tyrosine SOP. Also: in the data most compounds retested in dose-response had high values. The class given is functional. Conditions: 30 µM.

Experiment [10] deals with T4, Tyrosyl-tRNA synthetase, putative (Trypanosoma cruzi (strain CL Brener)). As to the kind of experiment: Trypanosoma cruzi tyrosyl tRNA synthetase (TcYRS) SOP. In kind it is functional. The following applies: 30 µM.
The target of experiment [11] is Chromo domain-containing protein 1 (Saccharomyces cerevisiae (strain ATCC 204508 / S288c) (Baker's yeast)) (UniProt P32657). As to the kind of experiment: ScCHD-1 Enzyme Inhibition Assay. Also: in the data most compounds retested in dose-response had high values. In kind it is functional. Conditions: 30 µM.
Chain of Chromo domain-containing protein 1 (Saccharomyces cerevisiae (strain ATCC 204508 / S288c) (Baker's yeast)) (P32657 whole entry, the tested form may be a part): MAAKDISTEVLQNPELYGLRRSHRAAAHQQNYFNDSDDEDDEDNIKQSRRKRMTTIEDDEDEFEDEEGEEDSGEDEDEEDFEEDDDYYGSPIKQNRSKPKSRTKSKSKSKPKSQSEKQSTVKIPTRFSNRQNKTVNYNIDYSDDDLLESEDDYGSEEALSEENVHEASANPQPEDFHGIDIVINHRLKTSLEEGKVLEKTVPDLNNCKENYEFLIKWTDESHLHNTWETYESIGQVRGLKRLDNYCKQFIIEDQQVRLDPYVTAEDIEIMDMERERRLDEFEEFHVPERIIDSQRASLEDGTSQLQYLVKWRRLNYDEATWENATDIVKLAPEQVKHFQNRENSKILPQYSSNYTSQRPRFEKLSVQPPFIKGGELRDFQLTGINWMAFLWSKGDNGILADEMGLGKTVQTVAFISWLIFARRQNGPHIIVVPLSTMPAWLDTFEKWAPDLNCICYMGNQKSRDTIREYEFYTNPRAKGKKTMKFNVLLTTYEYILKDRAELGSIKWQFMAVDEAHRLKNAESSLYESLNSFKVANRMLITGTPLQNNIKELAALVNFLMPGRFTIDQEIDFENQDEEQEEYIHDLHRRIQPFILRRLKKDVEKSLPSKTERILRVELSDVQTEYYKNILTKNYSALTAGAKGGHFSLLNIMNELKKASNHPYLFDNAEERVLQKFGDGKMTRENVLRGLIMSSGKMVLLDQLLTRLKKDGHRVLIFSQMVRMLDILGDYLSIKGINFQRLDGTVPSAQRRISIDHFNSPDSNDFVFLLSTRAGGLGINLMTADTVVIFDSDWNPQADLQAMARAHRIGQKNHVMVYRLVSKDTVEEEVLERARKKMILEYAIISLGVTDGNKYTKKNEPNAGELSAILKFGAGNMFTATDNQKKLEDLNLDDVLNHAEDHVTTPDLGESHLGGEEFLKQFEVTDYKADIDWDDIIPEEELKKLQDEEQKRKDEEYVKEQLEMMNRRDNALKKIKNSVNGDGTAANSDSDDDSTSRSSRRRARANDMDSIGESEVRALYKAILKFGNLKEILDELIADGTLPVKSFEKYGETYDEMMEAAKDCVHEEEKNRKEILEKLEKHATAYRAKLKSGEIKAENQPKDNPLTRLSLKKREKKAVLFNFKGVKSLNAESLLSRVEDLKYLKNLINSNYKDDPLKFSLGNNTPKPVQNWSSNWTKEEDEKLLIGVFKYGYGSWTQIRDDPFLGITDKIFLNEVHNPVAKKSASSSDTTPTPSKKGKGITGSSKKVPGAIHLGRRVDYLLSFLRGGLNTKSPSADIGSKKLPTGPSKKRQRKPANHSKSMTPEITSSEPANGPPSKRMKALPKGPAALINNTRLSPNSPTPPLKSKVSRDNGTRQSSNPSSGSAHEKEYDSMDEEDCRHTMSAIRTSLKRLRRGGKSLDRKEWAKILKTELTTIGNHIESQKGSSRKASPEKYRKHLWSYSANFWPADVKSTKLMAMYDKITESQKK

Chain of Protein translocase subunit SecA (Escherichia coli (strain K12)) (P10408 whole entry): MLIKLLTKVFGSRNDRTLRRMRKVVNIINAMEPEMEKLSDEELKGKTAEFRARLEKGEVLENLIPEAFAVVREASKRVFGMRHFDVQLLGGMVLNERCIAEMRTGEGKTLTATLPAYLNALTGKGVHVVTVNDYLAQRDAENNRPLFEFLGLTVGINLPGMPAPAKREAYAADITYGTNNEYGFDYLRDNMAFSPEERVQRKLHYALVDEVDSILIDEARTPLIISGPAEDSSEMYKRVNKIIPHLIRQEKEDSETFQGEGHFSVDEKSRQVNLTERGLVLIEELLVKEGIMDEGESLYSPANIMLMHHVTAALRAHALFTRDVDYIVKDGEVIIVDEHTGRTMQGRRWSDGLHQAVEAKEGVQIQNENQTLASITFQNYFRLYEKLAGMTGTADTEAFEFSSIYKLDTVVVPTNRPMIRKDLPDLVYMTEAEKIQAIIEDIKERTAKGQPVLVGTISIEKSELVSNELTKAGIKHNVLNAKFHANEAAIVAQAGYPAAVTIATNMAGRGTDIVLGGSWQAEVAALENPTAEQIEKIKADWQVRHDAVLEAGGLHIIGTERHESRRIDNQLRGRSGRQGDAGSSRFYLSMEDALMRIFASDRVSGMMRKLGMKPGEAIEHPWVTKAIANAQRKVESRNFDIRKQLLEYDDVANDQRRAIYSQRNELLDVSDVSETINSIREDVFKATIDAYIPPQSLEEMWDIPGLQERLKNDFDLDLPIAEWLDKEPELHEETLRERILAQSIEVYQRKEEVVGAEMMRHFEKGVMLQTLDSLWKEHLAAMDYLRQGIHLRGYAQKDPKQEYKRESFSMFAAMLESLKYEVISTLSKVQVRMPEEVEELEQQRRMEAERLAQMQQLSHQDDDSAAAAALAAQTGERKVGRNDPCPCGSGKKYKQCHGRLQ
Chain of Sialic acid-binding Ig-like lectin 9 (Homo sapiens) (Q9Y336 whole entry): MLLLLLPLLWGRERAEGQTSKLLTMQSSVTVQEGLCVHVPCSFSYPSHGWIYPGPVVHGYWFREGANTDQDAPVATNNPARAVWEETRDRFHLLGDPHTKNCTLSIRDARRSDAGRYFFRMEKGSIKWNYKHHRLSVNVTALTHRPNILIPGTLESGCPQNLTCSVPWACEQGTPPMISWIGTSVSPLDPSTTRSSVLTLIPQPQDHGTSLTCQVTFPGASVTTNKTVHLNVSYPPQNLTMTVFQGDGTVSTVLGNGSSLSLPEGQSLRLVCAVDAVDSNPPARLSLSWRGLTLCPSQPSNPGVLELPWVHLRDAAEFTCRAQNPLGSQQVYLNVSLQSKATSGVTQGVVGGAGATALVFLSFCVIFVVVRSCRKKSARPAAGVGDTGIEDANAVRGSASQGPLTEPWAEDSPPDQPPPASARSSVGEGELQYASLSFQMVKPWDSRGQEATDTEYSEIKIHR

As for `CNC(=O)Cc1ccc(NC(=O)NC(C)C(C)C)cc1` (stereo unspecified), the Percent Effect is -2.02% in experiment [1]; 10.5% in experiment [2]; 3.68% in [3]; 1.41% in experiment [4]; 1.66% in experiment [5]; 0% in [6]. The Percent Effect in experiment [7] was 8.53%; in [8], -8.18%; in [9], 4.25%; in experiment [10] it was 15.6%; in [11] it was -3.23%.

As to `Cc1nn(C)c(N(C)C)c1CNC1CCOc2c(F)cccc21` (stereo unspecified), the Percent Effect in experiment [1] is -6.1%; in [2], 5.26%; in experiment [3], -2.48%; in [4], 4.77%; in experiment [5], -6.01%; in [6] it was 0.766%. The Percent Effect was 8.02% in [7]; 9.98% in experiment [8]; 6.37% in [9]; 4.88% in experiment [10]; 2.09% in experiment [11].

On to `Cc1cnn(CC2CN(Cc3nc4ccccc4nc3C)CCO2)c1` (stereo unspecified), for which the Percent Effect is -4.61% in [1]; 2.6% in [2]; -4.31% in experiment [3]; -1.3% in [4]; 6.56% in experiment [5]; -4% in experiment [6]. For the same compound, the Percent Effect in experiment [7] was 7.52%; in experiment [8], -8.59%; in [9], 9.52%; in experiment [10], 14.1%; in experiment [11] it was -22.4%.

Regarding `Cc1csc(C2CCCCN2C(=O)CN(C)C2CC2)n1` (stereo unspecified), the Percent Effect in [1] is 1.03%; in experiment [2], -13.9%; in experiment [3], 0.541%; in [4] it was -1.97%; in experiment [5] it was 2.56%; in experiment [6], -2.37%. The Percent Effect was 8.75% in experiment [7]; -15.9% in experiment [8]; 1.04% in experiment [9]; 5.06% in experiment [10]; 9.83% in experiment [11].

For `CS(=O)(=O)CCSc1cccc(C#N)c1`, the Percent Effect is -3.18% in [1]; -4.17% in experiment [2]; -4.21% in [3]; -5.6% in [4]; -0.291% in experiment [5]; -0.442% in [6]. The Percent Effect in experiment [7] was 7.72%; in experiment [8] it was 7.41%; in experiment [9], -1.05%; in experiment [10] it was 0%; in experiment [11] it was -0.524%.

For `CCc1c(C(=O)N2CCN(c3ncccn3)CC2)cnn1C(C)(C)C`, the Percent Effect in [1] was -1.49%; in experiment [2], 21.1%; in experiment [3], -5.24%; in experiment [4], 0.163%; in experiment [5] it was 0.0934%; in experiment [6], 1.44%. Moreover, the Percent Effect in experiment [7] was 13.3%; in experiment [8], 9.72%; in experiment [9], 4.43%; in experiment [10] it was 18.5%; in experiment [11] it was -8.38%.

Regarding `CNC(=O)c1nc2c(s1)CCN(C(=O)Cc1ccc(OC)cc1)CC2`, the Percent Effect was -7.69% in experiment [1]; 5.41% in [2]; 1.22% in experiment [3]; -1.04% in experiment [4]; -1.07% in experiment [5]; -1.59% in [6]. The Percent Effect in experiment [7] was determined as 0.369%; in experiment [8] it was 8.46%; in experiment [9] it was 4.32%; in experiment [10], 0%; in experiment [11], 1.61%.

Consider `Cc1cccc(CNCc2c(C(C)C)nn(C)c2N2CCOCC2)n1`, for which the Percent Effect in experiment [1] was -1.17%; in experiment [2] it was 5.48%; in [3], -18.3%; in experiment [4], -6.47%; in experiment [5], -1.57%; in experiment [6], -8.64%. The Percent Effect in experiment [7] was 5.68%; in [8], -8.24%; in [9], 2.15%; in [10] it was 5%; in experiment [11], -2.13%.

As for `CCOc1ccc(CN(C)C(=O)NC(C)c2nncn2C)cc1` (stereo unspecified), the Percent Effect in experiment [1] was 1.14%; in experiment [2], 15.3%; in [3], -8.94%; in experiment [4], 7%; in experiment [5], 0.0972%; in experiment [6] it was 4.42%. Besides, the Percent Effect in experiment [7] was 18.4%; in [8], 11.4%; in experiment [9], 7.37%; in [10], 5.13%; in [11] it was -0.989%.

As for `O=C(NCCC(=O)N1CCCCCC1)c1c(O)cc(F)cc1F`, the Percent Effect is -5.59% in [1]; 7.79% in [2]; 1.53% in [3]; -4.08% in experiment [4]; 7.35% in experiment [5]; -4% in [6]. Also, the Percent Effect was 9.78% in [7]; 6.03% in experiment [8]; 2.86% in experiment [9]; 14.1% in experiment [10]; -20.3% in [11].

Take `Fc1ccc(CN2CCC(c3nccnc3-n3ccnc3)CC2)cc1`: the Percent Effect in [1] is -8.16%; in [2] it was 17.6%; in experiment [3], 8.26%; in [4], 0.663%; in experiment [5], 3.75%; in experiment [6], -3.02%. Besides, the Percent Effect in experiment [7] is 12.5%; in experiment [8] it was 17.9%; in experiment [9], 3.23%; in experiment [10], 3.9%; in experiment [11], -17.3%.
